Among all 190,000 compounds or so, about 3,500 (1.8%) were called active.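 Rule for the calls: active = inhibition above a set limit, 3 SD over mean compound inhibition (cut at about 8.4% in these data); inactive = the rest.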 The list comes from a sample in which actives are over-represented; it also holds similar structures and randomly drawn compounds.
Assay: RAM signaling blockers in budding yeast – dse1pr::URA3 reporter, 5-FOA selection, primary screen (AID 868);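 note: 0% = DMSO-only wells with no growth and 100% = 10 µM 1-NA-PP1 full growth; inhibition rescues growth on 5-FOA so higher OD means more RAM inhibition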
Details: S. cerevisiae dse1pr::URA3 reporter, 5-FOA growth OD615, 2 d; at 50 µM; active compounds read high

Compound | inhibition
CCOC(=O)C1SC2(C(F)(F)C(F)F)CC1(O)c1c(c(OC)c3occc3c1OC)O2 (stereo not given) | 9.36% (active)
Cc1ccc(-c2nn(CCC#N)cc2C(=O)O)cc1C | -0.13% (inactive)
O=C(CCNS(=O)(=O)c1ccccc1)Nc1ccc(Cl)cc1C(=O)c1ccccc1 | 2.12% (inactive)
CC(=O)Nc1ccccc1C(=O)OCC(=O)c1cccc2ccccc12 | 9.49% (active)
CN(C)P(=S)(Nc1ccccc1)C(Cl)(Cl)Cl (stereo not given) | 1.76% (inactive)
CN1CCN(C(=S)SCC(=O)Nc2ccc(Cl)cc2C(=O)c2ccccc2)CC1 | -0.25% (inactive)
COc1ccc(NC(=O)N2CCC3(CC2)OCCO3)c(OC)c1 | 4.37% (inactive)
COC(=O)N1C(c2ccccc2)C1c1ccccc1 (stereo not given) | 0.12% (inactive)
CC1CCCCN1Cc1cccnc1 (stereo not given) | 1.23% (inactive)
NC(=O)Cn1cc(C(=O)c2ccccc2F)c2ccccc21 | 4.57% (inactive)
CC(Cc1cccs1)NCc1ccc(Cl)cc1 (stereo not given) | 1.87% (inactive)
O=C(Nc1cccc(OC(=O)N2CCCCC2)c1)N1CCOCC1 | -1.26% (inactive)
C=CCN(CC=C)C(=O)Nc1ccc(OCC)cc1 | 1.22% (inactive)
O=C(NC(c1ccc(Cl)cc1)P(=O)(Oc1ccccc1)Oc1ccccc1)OCc1ccccc1 (stereo not given) | 11.3% (active)
Cc1ccnc(-n2c(C)cc(/C=C3\C(=O)NC(=S)N(C)C3=O)c2C)c1 | 1.13% (inactive)
OCC#CC[N+]1(CC#Cc2ccccc2)CCCC1 | 2.58% (inactive)
O=C(COC(=O)c1ccccc1)Nc1ccc(Cl)cc1C(=O)c1ccccc1 | 8.43% (active)
Cc1ccc(-c2cc(C(=O)N3CCC4(CC3)OCCO4)no2)cc1 | -1.75% (inactive)
O=C(Nc1cccc2ccccc12)N1CCC2(CC1)OCCO2 | 1.87% (inactive)
CC1=CC(=Cc2sc3ccccc3[n+]2C)C=C(C)O1 | 0.13% (inactive)

Reference: PubChem BioAssay AID868 (SRMLSC, 2007)
